HepG2 tox: counter-screen for TGF-b inhibitors: cytotoxicity in HepG2 cells; HepG2 CAGA-GFP viability, ATP luminescence, 18 h; Potency, µM (top dose mostly 46.1 µM), usual class: cytotoxic; 0.76% of 410,000 active
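HepG2 CAGA-GFP cells (1000/well, DMEM with 1% FBS) received compound, then TGF-beta at 500 pg/mL final, and were incubated 18 hours at 37 degrees C. Viability was read by CellTiter-Glo luminescence. Media-only wells were set as complete cell-killing and DMSO as no toxicity.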
TGFb inhibitor: TGF-b pathway inhibition; HepG2 CAGA-GFP TGF-b/SMAD3 reporter, GFP fluorescence, 18 h; TGF-beta stimulated, 500 pg/mL final; Potency, µM (titrated, usually from 46.1 µM), usual class: inhibitors; 1.2% of 410,000 active; AID 588855; also: nearly all actives have a fitted effect of over 65% in size
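HEPG2 CAGA-GFP cells (1000/well, DMEM with 1% FBS) were pre-incubated 2 h at 37 degrees C, given compound by pin tool, then stimulated with TGF-beta at 500 pg/mL final for 18 h before per-cell GFP fluorescence imaging.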
KB-V1 cytotox: kills drug-selected multidrug resistant KB-V1 cells; Potency, µM (doses to about 46.1 µM), usual class: cytotoxic; 3.4% of 400,000 active; KB-V1 MDR cells viability, CellTiter-Glo, 72 h; also: nearly all actives have a fitted effect of over 60% in size
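In this primary screen, KB-V1 cells overexpressing P-gp are incubated with library compounds (lowest to highest concentration) for 72 h at 37 degrees C before a luminescent ATP viability read.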
KB-3-1 cytotox: KB-3-1 parental cell cytotoxicity. KB-3-1 viability, CellTiter-Glo ATP luminescence, 72 h. Potency, µM (titrated, usually from 46.1 µM), usual class: cytotoxic. AID 1347075. 1.4% of 400,000 active; also: nearly all actives have a fitted effect of over 60% in size
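Parental KB-3-1 viability, qHTS format: 72 h compound exposure, 37 °C; CellTiter-Glo; media-only wells and DMSO plates as controls; concentration-effect fits on corrected data.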
HT1080NT lethal: kills 2HG-producing HT-1080-NT fibrosarcoma cells. HT-1080-NT fibrosarcoma viability, CellTiter-Glo ATP luminescence, 48 h. Potency, µM (series often up to 46.1 µM), most hits filed as cytotoxic. 1.6% of 360,000 active. AID 686970;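 also: NT is the 2HG producing partner of a matched IDH1 knockdown line; nearly all actives have a fitted effect of over 55% in size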
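Toxicity toward the 2HG-producing NT line was scored as %Activity, normalised to DMSO and no-cell wells, from CellTiter-Glo luminescence after 48 hours' treatment.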
HT1080 IDH1KD tx: toxicity to HT-1080 IDH1 knockdown cells (counter line); HT-1080 IDH1 knockdown viability, ATP luminescence, 48 h; Potency, µM (series often up to 46.1 µM), hits mostly cytotoxic; 2% of 360,000 active; AID 686971
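% activity derives from luminescence (CellTiter-Glo), normalised to DMSO and no-cell wells. HT-1080-IDH1KD cells, 750/well, had 48 h compound exposure at 37 °C.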
Numbers stand for hits; i = inactive; ? = inconclusive; nt = not tested or not shown; ! = a repeat was not active; [ ] = dose if it differs, or a comment. Most compounds without a hit are left out; they make up all but 6.6% or so of the library. Calls follow the shape of the dose curve; as a rule, active = well fitted curve in the direction sought with a large enough effect; inconclusive = small, poorly fitted or top-dose-only effect, or another doubt; inactive = no such curve, though single readings can be large; an effect the other way counts as inactive or inconclusive.

SMILES	HepG2 tox	TGFb inhibitor	KB-V1 cytotox	KB-3-1 cytotox	HT1080NT lethal	HT1080 IDH1KD tx
CCOc1ccc(NC(=O)CC2C(=O)N(c3ccccc3)C(=O)N2CCc2cccs2)cc1 (centres undefined)	i	i	5.8µM!	i	i	i
Cc1ccccc1NC(=O)CSc1nc(-c2ccccc2)cn1-c1ccccc1F	i	11.2µM	i	i	nt	nt
CC(=O)N1N=C2c3ccccc3CCC2C1c1ccc(F)cc1 (centres undefined)	i	?	?	?	?	20.6µM
Cc1cccc(NC(=S)N=Nc2c(O)n(CN3CCOCC3)c3ccccc23)c1C	i	2.24µM	i	?	i	i
CCc1ccc(NC(=O)c2ccc3c(=O)n4nc(Nc5ccccc5C)sc4nc3c2)cc1	i	?	?	i	nt	nt
COc1ccccc1CNC(=O)C1CCCN(c2nnc(C)c3c(C)n(-c4ccccc4)nc23)C1 (centres undefined)	i	?	i	i	nt	nt
COc1ccc(F)cc1S(=O)(=O)NCC(c1ccco1)S(=O)(=O)c1ccc(F)cc1 (centres undefined)	i	?	nt	nt	nt	nt
COc1ccc(C(=O)NCC(=O)N2CCN(C(=O)c3ccco3)CC2)cc1[N+](=O)[O-]	i	i	i	i	i	i
COc1ccccc1N1CCN(C(=O)c2c(C)oc3ncn(CC(C)C)c(=O)c23)CC1	i	i	i	i	nt	nt
COc1ccc(Cn2c(SCc3ccc(C(=O)NCc4cccs4)cc3)nc3ccncc32)cc1	i	?	i	i	nt	nt
Nc1ccc(C(=O)OCC(=O)N2c3ccccc3Sc3ccccc32)cc1[N+](=O)[O-]	i	?	6.5µM	?	i	i
O=C1Cc2ccccc2C1=C1C=c2ccccc2=C1	i	i	i	?	nt	nt
COc1ccc2nc(C)cc(N/N=C/c3cccc(OC)c3O)c2c1	i	?	?	i	?	16µM
COc1ccc(OC)c(C2C3=C(COC3=O)Nc3cc4c(cc32)OCO4)c1 (centres undefined)	i	?	1.2µM	0.058µM	0.65µM	0.52µM
COc1ccc(C(=O)Nc2cc(-c3cccc(C)c3)nn2-c2ccccc2)cc1	i	i	i	i	nt	nt
CC(=O)Nc1ccc(-c2ccnc3c2CC(C(=O)Nc2cccnc2)O3)cc1 (centres undefined)	i	i	i	?	13µM	13µM
O=C1[C@H](Cc2ccccc2)NCCCC[C@@H](c2ccc(Cl)cc2)N1Cc1ccc(Cl)cc1	i	?	?	12µM!	?	?
O=C(NC1CCCCC1)C(c1cccnc1)N(C(=O)CCl)c1ccccc1Cl (centres undefined)	i	i	?	10.3µM	10.3µM	16.4µM
COc1ccc(NC(=O)C2(C)Cc3c(-c4cccc(C(N)=O)c4)ccnc3O2)cn1 (centres undefined)	i	i	i	9.2µM	?	4.61µM
CCN1CCN(Cc2ccc(NC(=O)c3ccc(C)c(NC(=O)C(=O)c4c[nH]c5ccccc45)c3)cc2C(F)(F)F)CC1	15.8µM!	17.8µM	?	?	16.4µM	14.6µM
CCCCCOC(=O)C1=C(C)NC(=O)NC1c1ccc2c(c1)OCO2 (centres undefined)	i	i	i	i	i	i
Cc1cccc(NC(=O)CCSc2nnc(Cc3ccccc3)o2)c1	i	i	14.6µM	i	i	i
COc1ccc(N/C=C(\C#N)c2nc3ccccc3n2C)c(OC)c1	i	?	21µM	i	i	i
CCOC(=O)c1c(CSC(=N)N)n(C)c2cc(Br)c(OC(C)=O)cc12	i	i	i	i	?	?
CCCCc1c(C)nc(Nc2ccc(OC)cc2)[nH]c1=O	i	i	23µM	i	i	i
SMILES	HepG2 tox	TGFb inhibitor	KB-V1 cytotox	KB-3-1 cytotox	HT1080NT lethal	HT1080 IDH1KD tx
S=C(Nc1ccccc1Oc1ccccc1)Nc1cccc(Cl)c1Cl	i	i	20.6µM	23.1µM	i	i
Oc1ccc(-c2nc(-c3ccc(O)c(O)c3)cs2)cc1	i	?	2.1µM	0.52µM	?	?
O=CN/N=C/c1c(O)ccc2ccccc12	i	i	?	7.31µM	i	?
Cc1ccccc1-c1ccc2c(c1)O[C@@H](CN(C)C(=O)Nc1ccc(C(F)(F)F)cc1)[C@H](C)CN([C@@H](C)CO)S2(=O)=O	i	?	?	?	16µM	16µM
CCn1cc2nc(SCc3ccc(F)cc3)n(CCc3ccccc3)c(=O)c2n1	i	?	i	i	nt	nt
O=C(CN(Cc1ccccc1)C1=NCCS1)c1ccccc1	i	i	18µM	i	i	i
COc1ccccc1C(=O)OCc1c(-c2ccccc2)ncc2ccccc12	i	?	i	i	i	i
Cn1cccc1Cc1nnc(SCC(=O)N2CCN(c3ccccc3)CC2)n1-c1ccc(F)cc1	i	i	12µM	i	i	i
Cc1ccc(-c2nc3cc(C(C)C)ccc3o2)cc1NC(=O)c1cccs1	i	i	?	i	nt	nt
C[C@@H]1CC=C[C@H]2[C@H]1C(=O)N(Cc1ccccc1)[C@H]2c1ccc2ccccc2c1Br	12.6µM	?	?	?	i	i
O=C(CCc1ccccc1)N(Cc1cccnc1)c1nc2c(F)cc(F)cc2s1	i	i	i	i	nt	nt
CN(C)CCC(O)(c1ccccc1)c1ccccc1Cl (centres undefined)	i	i	?	i	i	i
O=C(CCCn1c(=S)[nH]c2cc3c(cc2c1=O)OCO3)N1CCN(c2ccc(F)cc2)CC1	i	?	i	i	i	i
Cn1c(=O)n(C)c2cc([N+](=O)[O-])c(N3CCN(S(C)(=O)=O)CC3)cc21	i	i	i	i	i	i
CCCN1CCN(C(=S)Nc2ccc([N+](=O)[O-])cc2)CC1	i	i	20.6µM	i	?	?
O=C(Nc1ccccc1Cl)c1ccc(C(=O)Nc2ccccc2Cl)cc1	i	?	i	i	i	i
CC(=O)Nc1ccc(CN2C(=O)C(C)ON=C2c2ccccc2-c2ccco2)cc1 (centres undefined)	i	i	?	i	?	i
Cc1cccc(N2CCN(C(=O)c3cnn(-c4ccccc4)c3C3CCN(C(=O)OC(C)(C)C)CC3)CC2)c1C	i	i	i	?	nt	nt
O=C(O)c1cc2c(s1)-c1ccccc1CC2	i	i	i	i	i	i
CCOc1ccc(CCNC(=O)CSCC(=O)Nc2ccc(OC)cc2)cc1OCC	i	i	i	i	i	i

Compound activity from PubChem.
